Assay outcomes: PubChem BioAssay, National Center for Advancing Translational Sciences (NCATS)
KB-V1 cytotox = kills drug-selected multidrug resistant KB-V1 cells | KB-V1 MDR cells viability, CellTiter-Glo, 72 h | Potency, µM (top dose mostly 46.1 µM), actives largely listed as cytotoxic | 400,000 compounds, 3.4% hits; also: % is scaled to controls: 0 for no effect and ±100 for the full control effect; nearly all actives have a fitted effect of over 60% in size
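Readout: CellTiter-Glo luminescence, 10 min after addition. Cells: KB-V1 MDR subline, 72 h at 37 degrees C with compound. Analysis: corrected, normalized data fitted to concentration-effect curves.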
KB-3-1 tox = kills parental KB-3-1 adenocarcinoma cells. KB-3-1 viability, CellTiter-Glo ATP luminescence, 72 h. Potency, µM (titrated, usually from 46.1 µM), actives largely listed as cytotoxic. 400,000 compounds, 1.4% hits; also: % is scaled to controls: 0 for no effect and ±100 for the full control effect; nearly all actives have a fitted effect of over 60% in size
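KB-3-1 cells, DMEM (no phenol red) + 10% FBS; compound by pin transfer, 72 h, 37 °C. Readout: CellTiter-Glo luminescence after 10 min. Data normalized, curve-fitted.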
ELG1 DNA repair = blocks ELG1-dependent DNA repair in HEK293T cells | 330,000 compounds, 2.3% hits | Potency, µM (doses to about 46.1 µM), for the others: at the highest dose activity change, negative = inhibition, hits mostly inhibitors | HEK293T ELG1-luciferase reporter, luminescence, 16 h; DNA damage induced by 5-fluorouridine; also: % is scaled to controls: 0 for no effect and ±100 for the full control effect; nearly all actives have a fitted effect of over 55% in size
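In this reporter screen, reduction of luminescence relative to DMSO vehicle indicated activity. Compounds and 5-fluorouridine were added together to 2,000 cells per well, incubated for 16 hr at 37 °C, then developed with ONE-Glo.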
SW480 rereplic = inducers of DNA re-replication in SW480 colon cancer cells; SW480 DNA re-replication, Hoechst DNA content imaging, 48 h; Potency, µM (highest dose often 46.1 µM), without a hit: at the top dose re-replication activation, most hits filed as activators; 340,000 compounds, 1.8% hits; also: % of control where 0% means no effect; nearly all actives have a fitted effect of over 55% in size
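Readout is total intensity of Hoechst-stained nuclei, excited at 405 nm and collected at 500-530 nm. Compound treatment lasted 48 hr at 37 C in 5% CO2 before staining.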
MCF10A rerep = inducers of DNA re-replication in MCF 10A breast cells. MCF 10A DNA re-replication, Hoechst nuclear intensity, 48 h. Potency, µM (top dose mostly 46.1 µM), for the others: top-dose activity, positive = re-replication, actives largely listed as activators. 350,000 compounds, 2.9% hits. AID 624296; also: % of control where 0% means no effect; nearly all actives have a fitted effect of over 50% in size
Starred values were filed as active, the others as inactive; i = inactive; ? = inconclusive; . = no result given; [ ] = another dose, or the depositor's remark. Hits are enriched below; roughly 8.2% of the tested compounds scored in any of these assays. Calls follow the shape of the dose curve; as a rule, active = well fitted curve in the direction sought with a large enough effect; inconclusive = small, poorly fitted or top-dose-only effect, or another doubt; inactive = no such curve, though single readings can be large; an effect the other way counts as inactive or inconclusive. Potency is read from the fitted curve at half-maximal effect.

SMILES | KB-V1 cytotox | KB-3-1 tox | ELG1 DNA repair | SW480 rereplic | MCF10A rerep
CCC(C)c1ccc(NC(=O)C2CCCN(c3ncccn3)C2)cc1 (stereo not drawn) | 7.94µM* | 10µM* | 10.3% | 18.4% | ?
Nc1nc(NCCc2ccccc2)c2[nH]cnc2n1 | i | i | . | . | .
O=C(NCCO)c1ccc(Oc2ccc(C(F)(F)F)cc2[N+](=O)[O-])cc1 | i | i | -13.2% | -137.1% | -0.7%
C=C(C)CNC(=S)N/N=C(\C)c1ccc(OC)cc1 | 16.4µM* | ? | 4.7% | 17.7% | 7.9%
Cc1sc2ncnc(N3CCC(C(=O)Nc4cc(Cl)ccc4Cl)CC3)c2c1C | i | i | ? | -0.5% | ?
CC(C)COc1ccc(-c2nnc(-c3ccco3)o2)cc1 | i | i | ? | ? | -178.1%[0.0737 µM]
CC(Oc1ccccc1)C(=O)Nc1ccccc1C(=O)OCc1cc(=O)n2nc(C3CC3)sc2n1 (stereo not drawn) | ? | i | . | . | .
CCOC(=O)N1CCN(C(=O)c2ccc3c(=O)n(CCc4ccccc4)c(=S)[nH]c3c2)CC1 | ? | i | -19.6% | -3.9% | ?
Cc1ccc(-n2nc3ccc(NC(=O)c4cccc([N+](=O)[O-])c4C)cc3n2)cc1 | ? | i | ? | ? | 13µM*
CS(=O)(=O)c1ccc(S(=O)CC(=O)Oc2ccc(Cl)cc2)c([N+](=O)[O-])c1 (stereo not drawn) | ? | 20.6µM* | ? | 6.51µM* | 4.61µM*
Cc1cccc(NC(=O)Nc2ccc(C#N)cc2)n1 | ? | ? | -12.9% | ? | 14.6µM*
COC(=O)c1c(NC(=O)c2c(-c3ccccc3Cl)noc2C)sc2c1CCC2 | ? | i | ? | 3.8% | 14.5%
O=C(NCc1ccccc1Cl)C1CCC(=O)N(CC2CCCCC2)C1 (stereo not drawn) | ? | i | -0.6% | -0.9% | 7.7%
O=C(NCCCN1CCOCC1)c1ccc(-n2nc(C(F)(F)F)cc2-c2cccs2)cc1 | ? | ? | 14.6µM* | -0.5% | ?
CCc1ccc(CNC(=O)Cc2ccc(NC(=O)C3=C(C)OCCS3)cc2)cc1 | 1.16µM* | 1.16µM* | ? | ? | ?
Clc1ccc(Cc2nn3c(Cn4nnc5ccccc54)nnc3s2)cc1 | 4.11µM* | i | ? | -2.1% | 12.8%
O=C(NCc1ccccc1)c1cccc(COc2cc(Cl)ccc2Cl)c1 | 20.6µM* | i | ? | ? | 27.4%
O=C(Nc1ccc(CN2CCOCC2)cc1)c1ccc(F)cc1 | i | i | ? | -23.9% | 0.7%
C=C(C)C1CC=C(C)/C(=N\NC(=S)Nc2ccc(C)cc2)C1 (stereo not drawn) | 16.4µM* | ? | 5.6% | ? | ?
C[C@H](CO)NC(=O)c1nc[nH]c1C(=O)N[C@@H](C)c1ccccc1 | i | i | . | . | .
COc1cc(OC)c(NC(=O)CSc2cc(=O)n(C)c3ccc(Cl)cc23)cc1Cl | ? | i | . | . | .
O=S(=O)(c1ccccc1)N1CCN(Cc2ccccc2)CC1 | ? | ? | -3.8% | -5.3% | 10.7%
Cc1cnc2c(C)ccc(C)c2c1/C=C/c1ccc(N(C)C)cc1 | i | i | . | . | .
O=C(Nc1ccc(-c2nc3ccccc3[nH]2)cc1)c1ccc2c(c1)OCCO2 | i | ? | . | . | .
O=[N+]([O-])c1cc(O)c2ncccc2c1 | 18.4µM* | ? | 2.59µM* | -26.8% | ?
Cc1ccc(S(=O)(=O)N(c2ccc(Br)cc2)C2C=CS(=O)(=O)C2)cc1 (stereo not drawn) | i | i | 6.5% | -9.7% | -9.9%
CCC(=O)N1CCc2cc(OC)c(OC)cc2C1COc1ccc(C(=O)OC)cc1 (stereo not drawn) | i | i | 2.59µM* | 11.2% | 24.1%
O=S(=O)(c1ccccc1)N1CCN(Cc2ccccc2)c2ccccc21 | 18.4µM* | i | . | 0.9% | 2.5%
CC1Oc2ccccc2C=C1/C=N/Nc1ccc(C(=O)O)cc1 (stereo not drawn) | i | i | ? | 7.31µM* | 23.1µM*
